Reference: PubChem BioAssay (NCATS)
Inconclusive results are not listed. The source made the active and inactive calls. Unless noted, the call rests on the fitted dose curve; in most records, active means well fitted inhibition curve with a large enough effect; inconclusive means small, poorly fitted or top-dose-only effect; inactive means no such curve, though single readings can be large or run the other way.

How the values were obtained:
[1] = qHTS profiling of the MIPE4 collection as inhibitors of Plasmodium falciparum (3D7) proliferation (AID 743344; call rule not given here;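 further: scaled between DMSO vehicle wells and 0.29 µM artemisinin as full inhibition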); details: P. falciparum 3D7 in erythrocytes, SYBR Green DNA fluorescence, 72 h; at 28.5 µM unless noted
Method in brief: (§1)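 Parasite DNA was quantified by SYBR Green I fluorescence (ex 485, em 535 nm) after overnight lysis in saponin/Triton buffer at room temperature. Cultures at 0.3% parasitemia and 2.5% hematocrit were first exposed to compound for 72 h at 37 C; signals were normalised to artemisinin (0.29 uM) and vehicle wells.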

[2] = qHTS profiling of the MIPE4 collection as inhibitors of Plasmodium falciparum (DD2) proliferation (AID 743345; call rule not given here); details: P. falciparum Dd2 in erythrocytes, SYBR Green DNA, 72 h; at 28.5 µM unless noted
Method in brief: as §1

[3] = qHTS profiling of the MIPE4 collection as inhibitors of Plasmodium falciparum (DD2) proliferation (Rep 2) (AID 743346; call rule not given here); details: P. falciparum Dd2 in erythrocytes, SYBR Green DNA, 72 h; at 28.5 µM unless noted
Method in brief: as §1

[4] = qHTS profiling of the MIPE4 collection as inhibitors of Plasmodium falciparum (HB3) proliferation (AID 743347; call rule not given here;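 further: plate controls were DMSO vehicle wells for no effect and artemisinin wells for full effect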); details: P. falciparum HB3 in erythrocytes, SYBR Green DNA, 72 h; at 28.5 µM unless noted
Method in brief: as §1

[5] = High-throughput drug toxicity screening in the BPDCN cell line Gen2.2 (AID 1224824; call rule not given here;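 further: cells exposed to compounds for 48 h before reading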); details: Gen2.2 BPDCN cells; at 45.8 µM (top of the series) unless noted
Method in brief: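 CellTiter-Glo luminescence read after 48 h compound exposure at 37 C defines viability; percent activity set with DMSO as 100% and bortezomib (9.2 uM final) as 0%. 500 exponentially growing cells per well, RPMI plus 10% FBS.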

[6] = High-throughput drug toxicity screening in the BPDCN cell line Cal-1 (AID 1224825; call rule not given here); details: Cal-1 BPDCN cell viability, qHTS; at 45.8 µM (top of the series) unless noted
Method in brief: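 CellTiter-Glo luminescence after 48 h compound exposure; percent activity scaled with DMSO as 100% and bortezomib (9.2 uM final) as 0%. Cal-1 cells seeded at 500/well in RPMI, 10% FBS, no phenol red.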

[7] = qHTS assay for measurement of the activity of small molecule inhibitors on Zika virus induced Caspase-3 activity in human iPSC derived neural progenitor cells (hNPCs) (AID 1224857); further: % of control where 0% means no effect; nearly all actives have a fitted effect of over 65% in size
Method in brief: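 Caspase-3/7 induction by a 6-hour ZIKV infection was quantified with a luminescent Caspase-Glo 3/7 reagent incubated 30 minutes at room temperature. Compounds were preincubated with hNPCs for 1 hour; inhibition was calculated against uninfected and infected control wells.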

[8] = qHTS assay for measurement of the activity of small molecule inhibitors on Zika virus induced Caspase-3 activity in human astrocytoma cells (AID 1224859);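 further: plate controls were ZIKV-infected untreated cells for no effect and uninfected cells for full effect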
Method in brief: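 In SNB-19 cells plated at 250 cells/well and grown 16-20 h, compounds were applied 1 h before ZIKV (2 FFU/cell). Six hours later caspase-3/7 luminescence was recorded.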

[9] = qHTS Screen of the MIPE 4.0 Collection Against Ewings Sarcoma (RDES) (AID 1259252); further: nearly all actives have a fitted effect of over 35% in size; further: potency means the concentration at half of the fitted maximal effect
Method in brief: (§2)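 Log-phase cells in RPMI with 5% FBS attached for 4 h, then received compounds as a titration for 48 h at 37C, 5% CO2. Viability was read by CellTiter-Glo luminescence and normalized to DMSO and no-cell wells.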

[10] = qHTS Screen of the MIPE 4.0 Collection Against Ewings Sarcoma (TC71) (AID 1259253); further: nearly all actives have a fitted effect of over 40% in size; further: potency means the concentration at half of the fitted maximal effect
Method in brief: as §2

[11] = qHTS Screen of the MIPE 4.0 Collection Against Ewings Sarcoma (EW8) (AID 1259255); further: nearly all actives have a fitted effect of over 35% in size; further: potency means the concentration at half of the fitted maximal effect;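 on viability: 100% = DMSO-treated cells and 0% = medium-only wells without cells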
Method in brief: as §2

[12] = qHTS Screen of the MIPE 4.0 Collection Against Ewings Sarcoma (TC32) (AID 1259256); further: nearly all actives have a fitted effect of over 45% in size; further: potency means the concentration at half of the fitted maximal effect
Method in brief: as §2

| Compound | parasite growth, % of DMSO control [1] [%] | parasite growth remaining, % of DMSO control (lower = more inhibition) [2] [%] | parasite growth, % of control (lower = inhibition) [3] [%] | growth, % of control [4] [%] | cell viability, % of control (lower = more cytotoxic) [5] [%] | viability (% of control) [6] [%] | Potency [7] | Potency [8] | Potency [9] | Potency [10] | Potency [11] | Potency [12] |
| --- | --- | --- | --- | --- | --- | --- | --- | --- | --- | --- | --- | --- |
| OCc1ccccc1O[C@@H]1O[C@H](CO)[C@H](O)[C@H](O)[C@H]1O | 95.9 | 96.7 | 89.7 | 92.1 | 151 | 108 | inactive | inactive | inactive | inactive | inactive | inactive |
| C=C1C(=CC=C2CCC[C@]3(C)[C@@H]([C@H](C)CCCC(C)(C)O)CC[C@@H]23)C[C@@H](O)C[C@@H]1O | 15.5 | 95.2 | 22.4 | 9.14 | 20.5 | 6.91 | inactive | inactive | 2640 nM (active) | 2960 nM (active) | 5260 nM (active) | 3720 nM (active) |
| O=C(CCCCCCC(=O)Nc1cccnc1)NO | 5.14 | 7.37 | 7.99 | 4.47 | 20.5 | 10.1 | inactive | inactive | 2960 nM (active) | 5260 nM (active) | 2640 nM (active) | 5260 nM (active) |
| CC[C@]12C=CCN3CC[C@@]4(c5cc([C@@]6(C(=O)OC)C[C@H]7C[C@@H](C(C)(F)F)CN(Cc8c6[nH]c6ccccc86)C7)c(OC)cc5N(C)[C@H]4[C@@](O)(C(=O)OC)[C@H]1OC(C)=O)[C@@H]32 | 17 | 12.3 | 24.8 | 16.3 | 8.97 | 9.46 | inactive | inactive | 10.5 nM (active) | 18.7 nM (active) | 5.3 nM (active) | inactive |
| C=CCNC1=C2C[C@@H](C)C[C@H](OC)[C@@H](O)[C@@H](C)C=C(C)[C@H](OC(N)=O)[C@@H](OC)C=CC=C(C)C(=O)NC(=CC1=O)C2=O | 5.05 | 7.22 | 9.89 | 4.67 | 6.66 | 5.31 | inactive | inactive | 6620 nM (active) | 3720 nM (active) | 10500 nM (active) | 372 nM (active) |
| COc1ccnc2[nH]cc(C(=O)C(=O)N3CCN(C(=O)c4ccccc4)C[C@@H]3C)c12 | 81 | 98 | 86.4 | 99.1 | 172 | 119 | inactive | inactive | inactive | 2640 nM (active) | inactive | 4180 nM (active) |
| CN(N=O)C(=O)N[C@H]1C(O)OC(CO)[C@@H](O)[C@H]1O (some centres undefined) | 81.6 | 93.8 | 114 | 68.3 | 97.4 | 96.8 | inactive | inactive | inactive | inactive | inactive | inactive |
